Source: PubChem BioAssay (NCI)
Compounds without any hit were thinned out: in the full panel of roughly 83,000, 20% have a hit.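 Single-concentration screen, 48 h exposure, 96-well plates. Endpoint: percent growth. Below 10 = active.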 A number with no mark means an inactive call. Calls of active or inactive are those of the source.

What was measured:
Test in all cases: NCI-60 one-dose screen, 48 h (100 = growth as untreated, 0 = no growth, -100 = all killed)
Details in all cases: 10 µM unless noted
NCI-H23 lung = test system: NCI-H23 lung
NCI-H226 lung = test system: NCI-H226 lung
NCI-H322M lung = test system: NCI-H322M lung
HOP-62 NSCLC = test system: HOP-62 NSCLC
NCI-H460 lung = test system: NCI-H460 lung
HOP-92 NSCLC = test system: HOP-92 NSCLC
NCI-H522 lung = test system: NCI-H522 lung
A549/ATCC NSCLC = test system: A549/ATCC NSCLC
786-0 renal = test system: 786-0 renal
COLO 205 colon = test system: COLO 205 colon

Compound: COc1cccc(NC(=O)Nc2ccc(Nc3ncnc4[nH]c(C)c(C)c34)cc2)c1
- growth (NCI-H23 lung): 111%
- growth (NCI-H226 lung): 101%
- growth (NCI-H322M lung): 114%
- growth (HOP-62 NSCLC): 103%
- growth (NCI-H460 lung): 102%
- growth (HOP-92 NSCLC): 104%
- growth (NCI-H522 lung): 90.8%
- growth (A549/ATCC NSCLC): 92.7%
- growth (786-0 renal): 113%
- growth (COLO 205 colon): 112%

Compound: C#C[C@@]1(O)[C@@H](CO)O[C@@H](n2cc(Br)c3c(N)ncnc32)[C@@H]1O
- growth (NCI-H23 lung): 2.83% (active)
- growth (NCI-H226 lung): 21.2%
- growth (NCI-H322M lung): 1.46% (active)
- growth (HOP-62 NSCLC): -5.18% (active)
- growth (NCI-H460 lung): -36% (active)
- growth (HOP-92 NSCLC): -27.2% (active)
- growth (NCI-H522 lung): -30.7% (active)
- growth (A549/ATCC NSCLC): -51.8% (active)
- growth (786-0 renal): -48.5% (active)
- growth (COLO 205 colon): -36.8% (active)

Compound: CN1CCN(CC#CCOC(=O)CNC(=O)[C@]23CCC(C)(C)C[C@H]2C2=CC[C@@H]4[C@@]5(C)CC[C@H](O)C(C)(C)[C@@H]5CC[C@@]4(C)[C@]2(C)CC3)CC1
- growth (NCI-H23 lung): 94.2%
- growth (NCI-H226 lung): 93.5%
- growth (NCI-H322M lung): 94.2%
- growth (HOP-62 NSCLC): 90.4%
- growth (NCI-H460 lung): 96.4%
- growth (HOP-92 NSCLC): 88.7%
- growth (NCI-H522 lung): 87.8%
- growth (A549/ATCC NSCLC): 79.2%
- growth (786-0 renal): 80.3%
- growth (COLO 205 colon): 85.4%

Compound: COc1ccc2oc(=O)cc(-c3c(C#N)c(N)n4nc(N)c(C#N)c4c3C#N)c2c1
- growth (NCI-H23 lung): 102%
- growth (NCI-H226 lung): 95.4%
- growth (NCI-H322M lung): 96.8%
- growth (HOP-62 NSCLC): 90.9%
- growth (NCI-H460 lung): 101%
- growth (HOP-92 NSCLC): 97.3%
- growth (NCI-H522 lung): 80.1%
- growth (A549/ATCC NSCLC): 95%
- growth (786-0 renal): 103%
- growth (COLO 205 colon): 108%

Compound: O=[N+]([O-])c1ccc(Oc2ccc(-c3ccccc3)cc2)cc1
- growth (NCI-H23 lung): 85.3%
- growth (NCI-H226 lung): 76.7%
- growth (NCI-H322M lung): 100%
- growth (HOP-62 NSCLC): 92.1%
- growth (NCI-H460 lung): 92.9%
- growth (HOP-92 NSCLC): 74.3%
- growth (NCI-H522 lung): 67.5%
- growth (A549/ATCC NSCLC): 91.5%
- growth (786-0 renal): 84.6%
- growth (COLO 205 colon): 109%

Compound: CS(=O)(=O)O[C@@H]1C(=O)N(c2cc3c4ccccc4ccc3c3ccccc23)[C@H]1c1ccc(F)cn1
- growth (NCI-H23 lung): 49.5%
- growth (NCI-H226 lung): 63.2%
- growth (NCI-H322M lung): 67%
- growth (HOP-62 NSCLC): 35.2%
- growth (NCI-H460 lung): 16.4%
- growth (HOP-92 NSCLC): 57%
- growth (NCI-H522 lung): -19.9% (active)
- growth (A549/ATCC NSCLC): 47.1%
- growth (786-0 renal): 26.2%
- growth (COLO 205 colon): 48.4%

Compound: O=C(Nc1cc(Nc2ncccc2-c2ncnc3nc[nH]c23)ccc1F)c1cc(C(F)(F)F)cc(C(F)(F)F)c1
- growth (NCI-H23 lung): -3.98% (active)
- growth (NCI-H226 lung): 16.8%
- growth (NCI-H322M lung): 46.7%
- growth (HOP-62 NSCLC): -14.4% (active)
- growth (NCI-H460 lung): -30.4% (active)
- growth (HOP-92 NSCLC): -31.3% (active)
- growth (NCI-H522 lung): 11.7%
- growth (A549/ATCC NSCLC): 0.774% (active)
- growth (786-0 renal): -3.09% (active)
- growth (COLO 205 colon): -60.2% (active)

Compound: COc1cc([C@H](C)c2ccc3ccccc3c2)cc(OC)c1OC
- growth (NCI-H23 lung): 30.1%
- growth (NCI-H226 lung): 68.2%
- growth (NCI-H322M lung): 55.9%
- growth (HOP-62 NSCLC): 36.7%
- growth (NCI-H460 lung): 8.84% (active)
- growth (HOP-92 NSCLC): 66.3%
- growth (NCI-H522 lung): 10.1%
- growth (A549/ATCC NSCLC): 24.6%
- growth (786-0 renal): 39.6%
- growth (COLO 205 colon): -3.69% (active)

Compound: C=C(C)[C@@H]1CC[C@]2(C(=O)O)CC[C@]3(C)[C@H](CC[C@@H]4[C@@]5(C)C[C@@H](CC#Cc6ccc(Cl)cc6)C(=O)C(C)(C)[C@@H]5CC[C@]43C)[C@@H]12
- growth (NCI-H23 lung): 28.5%
- growth (NCI-H226 lung): 40.2%
- growth (NCI-H322M lung): 55.6%
- growth (HOP-62 NSCLC): 54.7%
- growth (NCI-H460 lung): 34.8%
- growth (HOP-92 NSCLC): 67.9%
- growth (NCI-H522 lung): 12.6%
- growth (A549/ATCC NSCLC): 31.3%
- growth (786-0 renal): 60.5%
- growth (COLO 205 colon): 53.8%

Compound: Nc1c(C(=O)Nc2ccccn2)sc2nc3c(cc12)CCCC3
- growth (NCI-H23 lung): 69%
- growth (NCI-H226 lung): 82.8%
- growth (NCI-H322M lung): 78.7%
- growth (HOP-62 NSCLC): 45.3%
- growth (NCI-H460 lung): 25.3%
- growth (HOP-92 NSCLC): 60.2%
- growth (NCI-H522 lung): 29.2%
- growth (A549/ATCC NSCLC): 46.4%
- growth (786-0 renal): 48.7%
- growth (COLO 205 colon): 49.5%

Compound: CCN(CC)c1ccc2c(c1)Oc1nc(N)c(C#N)c(N)c1C2Sc1ccc(OC)cc1 (stereo not given)
- growth (NCI-H23 lung): -25.8% (active)
- growth (NCI-H226 lung): 5.34% (active)
- growth (NCI-H322M lung): 97.6%
- growth (HOP-62 NSCLC): 35.9%
- growth (NCI-H460 lung): -18.3% (active)
- growth (HOP-92 NSCLC): 88.3%
- growth (NCI-H522 lung): -61.9% (active)
- growth (A549/ATCC NSCLC): 72.8%
- growth (786-0 renal): 0.244% (active)
- growth (COLO 205 colon): -60% (active)

Compound: COc1cc(C2=NN(c3ccccc3)C(c3cccc(Nc4ccnc5cc(C(F)(F)F)ccc45)c3)C2)cc(OC)c1OC (stereo not given)
- growth (NCI-H23 lung): 79.1%
- growth (NCI-H226 lung): 83.6%
- growth (NCI-H322M lung): 85.6%
- growth (HOP-62 NSCLC): 88.8%
- growth (NCI-H460 lung): 96.2%
- growth (HOP-92 NSCLC): 73.4%
- growth (NCI-H522 lung): 76.4%
- growth (A549/ATCC NSCLC): 86.5%
- growth (786-0 renal): 101%
- growth (COLO 205 colon): 86.7%

Compound: Cc1ccc(C(=O)O)o1
- growth (NCI-H23 lung): 100%
- growth (NCI-H226 lung): 104%
- growth (NCI-H322M lung): 105%
- growth (HOP-62 NSCLC): 109%
- growth (NCI-H460 lung): 108%
- growth (HOP-92 NSCLC): 89.9%
- growth (NCI-H522 lung): 87%
- growth (A549/ATCC NSCLC): 93.1%
- growth (786-0 renal): 97.1%
- growth (COLO 205 colon): 107%
